# Only a selection was taken, and the strongest signals are over-represented in it overall.
# Experiments:
# Assay in all cases: glycan array binding signal (z-score within array); higher = stronger binding
# Conditions in all cases: glycan notation: IUPAC condensed, linker removed
# [1] = molecular target: Fuc(a1-2)Gal(b1-3)GalNAc(b1-4)[Neu5Ac(a2-3)]Gal(b1-4)Glc
# How it was run: (§1)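 Glycan array binding is given as a within-array Z-score, which can be read as non-binding when negative. The arrays, 3228 of them, came from the Consortium for Functional Glycomics database and were retained only where the protein sequence was available. Z-scores were averaged across arrays of the same protein sequence at different concentrations or buffers and across linkers.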
# [2] = molecular target: Fuc(a1-2)Gal6S(b1-3)GlcNAc6S
# How it was run: as §1
# [3] = molecular target: Fuc(a1-2)[Gal(a1-3)]Gal(b1-4)[Fuc(a1-3)]Glc
# How it was run: as §1
# [4] = molecular target: Fuc(a1-2)[GalNAc(a1-3)]Gal(b1-3)GlcNAc(b1-6)GalNAc
# How it was run: as §1
# [5] = molecular target: Fuc(a1-2)[GalNAc(a1-3)]Gal(b1-4)GlcNAc(b1-3)Gal(b1-4)GlcNAc(b1-3)Gal(b1-4)GlcNAc
# How it was run: as §1
# [6] = molecular target: Fuc(a1-2)[GalNAc(b1-3)]Gal
# How it was run: as §1
# [7] = molecular target: Fuc(a1-3)[Gal3S(b1-4)]Glc
# How it was run: as §1
# [8] = molecular target: Fuc(b1-3)GlcNAc
# How it was run: as §1
# [9] = molecular target: Gal(a1-3)Gal(b1-4)Glc
# How it was run: as §1
# [10] = molecular target: Gal(a1-3)[Gal(a1-4)]Gal(b1-4)GlcNAc
# How it was run: as §1
# [11] = molecular target: Gal(a1-4)Gal(b1-4)GlcNAc(b1-2)Man(a1-3)[Gal(a1-4)Gal(b1-4)GlcNAc(b1-2)Man(a1-6)]Man(b1-4)GlcNAc(b1-4)GlcNAc
# How it was run: as §1
# [12] = molecular target: Gal(b1-3)GalNAc
# How it was run: as §1
# [13] = molecular target: Gal(b1-3)GalNAc(b1-3)Gal(a1-4)Gal(b1-4)Glc
# How it was run: as §1
# [14] = molecular target: Gal(b1-3)GlcNAc(b1-3)Gal(b1-4)GlcNAc(b1-2)Man(a1-3)[Gal(b1-3)GlcNAc(b1-3)Gal(b1-4)GlcNAc(b1-2)Man(a1-6)]Man(b1-4)GlcNAc(b1-4)GlcNAc
# How it was run: as §1
# [15] = molecular target: Gal(b1-4)GlcNAc(b1-3)Gal(b1-4)GlcNAc(b1-3)GalNAc
# How it was run: as §1
# [16] = molecular target: Gal(b1-4)GlcNAc(b1-3)GalNAc
# How it was run: as §1
# [17] = molecular target: Gal3S6S(b1-4)GlcNAc
# How it was run: as §1
# [18] = molecular target: GalNAc(a1-3)Gal
# How it was run: as §1
# [19] = molecular target: GalNAc(b1-3)Gal
# How it was run: as §1
# [20] = molecular target: GalNAc(b1-3)Gal(a1-4)Gal(b1-4)GlcNAc
# How it was run: as §1
# [21] = molecular target: GalNAc(b1-3)Gal(a1-4)Gal(b1-4)GlcNAc(b1-3)Gal(b1-4)Glc
# How it was run: as §1
# [22] = molecular target: GalNAc(b1-3)Gal(a1-6)Gal(b1-4)Glc
# How it was run: as §1
# [23] = molecular target: GalNAc(b1-4)GlcNAc
# How it was run: as §1
# [24] = molecular target: GalNAc(b1-4)GlcNAc(b1-2)Man
# How it was run: as §1
# [25] = molecular target: GalNAc(b1-4)GlcNAc(b1-2)Man(a1-3)[GalNAc(b1-4)GlcNAc(b1-2)Man(a1-6)]Man(b1-4)GlcNAc(b1-4)GlcNAc
# How it was run: as §1
# [26] = molecular target: GalNAc(b1-4)GlcNAc(b1-3)GalNAc(b1-4)GlcNAc
# How it was run: as §1
# [27] = molecular target: GalNAc(b1-4)GlcNAc6S
# How it was run: as §1
# [28] = molecular target: Glc(a1-4)Glc(a1-4)Glc(a1-4)Glc
# How it was run: as §1
# [29] = molecular target: GlcNAc(b1-2)Man(a1-3)[GlcNAc(b1-2)Man(a1-6)]Man(b1-4)GlcNAc(b1-4)[Fuc(a1-6)]GlcNAc
# How it was run: as §1
# [30] = molecular target: GlcNAc(b1-2)Man(a1-3)[GlcNAc(b1-4)][GlcNAc(b1-2)Man(a1-6)]Man(b1-4)GlcNAc(b1-4)GlcNAc
# How it was run: as §1
# [31] = molecular target: GlcNAc(b1-2)[GlcNAc(b1-4)]Man(a1-3)[GlcNAc(b1-4)][GlcNAc(b1-2)[GlcNAc(b1-6)]Man(a1-6)]Man(b1-4)GlcNAc(b1-4)[Fuc(a1-6)]GlcNAc
# How it was run: as §1
# [32] = molecular target: GlcNAc(b1-4)Gal(b1-4)GlcNAc
# How it was run: as §1
# [33] = molecular target: Man(a1-2)Man(a1-3)[Man(a1-2)Man(a1-6)]Man
# How it was run: as §1
# [34] = molecular target: Man(a1-2)Man(a1-6)[Man(a1-3)]Man(a1-6)[Man(a1-2)Man(a1-2)Man(a1-3)]Man
# How it was run: as §1
# [35] = molecular target: Man(a1-3)[Man(a1-6)]Man(b1-4)GlcNAc(b1-4)GlcNAc
# How it was run: as §1
# [36] = molecular target: Man(a1-3)[Man(a1-6)]Man(b1-4)GlcNAc(b1-4)[Fuc(a1-6)]GlcNAc
# How it was run: as §1
# [37] = molecular target: Neu5Ac(a2-3)Gal(b1-3)GalNAc(b1-4)[Neu5Ac(a2-3)]Gal(b1-4)Glc
# How it was run: as §1
# [38] = molecular target: Neu5Ac(a2-3)Gal(b1-3)GlcNAc(b1-6)GalNAc
# How it was run: as §1
# [39] = molecular target: Neu5Ac(a2-3)Gal(b1-3)[Neu5Ac(a2-6)]GalNAc
# How it was run: as §1
# [40] = molecular target: Neu5Ac(a2-3)Gal(b1-3)[Neu5Ac(a2-6)]GlcNAc(b1-3)[Fuc(a1-3)[Gal(b1-4)]GlcNAc(b1-6)]Gal(b1-4)Glc
# How it was run: as §1
# [41] = molecular target: Neu5Ac(a2-3)Gal(b1-4)GlcNAc(b1-3)Gal(b1-4)GlcNAc(b1-3)GalNAc
# How it was run: as §1
# [42] = molecular target: Neu5Ac(a2-6)Gal(b1-4)GlcNAc(b1-3)[Neu5Ac(a2-6)Gal(b1-4)GlcNAc(b1-6)]GalNAc
# How it was run: as §1
# [43] = molecular target: Neu5Ac(a2-6)Gal(b1-4)GlcNAc(b1-6)GalNAc
# How it was run: as §1
# [44] = molecular target: Neu5Ac(a2-8)Neu5Ac(a2-8)Neu5Ac(a2-8)Neu5Ac(a2-3)[GalNAc(b1-4)]Gal(b1-4)Glc
# How it was run: as §1
# [45] = molecular target: Neu5Gc(a2-3)Gal(b1-3)[Fuc(a1-4)]GlcNAc
# How it was run: as §1
binder,measurement,setting,value
"CSA (Cytisus scoparius), P29257 (protein) SEELSFSFTKFKTDQKNLILQRDALITPTGKLQLTTVENGKPAAYSLGRALYSTPIHIWDKSTGDEASFATFFSFVISDAPNPSTAATDGLAFFLAPADTQPQSAGGYLGLFEKDSSYNSSNQIVAVEFDTYYNSAWDPQTNPHIGIDVNTIKSKKVSSWGFKNGNVATVLITYQPSSKSLVASLVYPSGQTSDKTSYIISANVDLKATVPEWVRIGFSATTGQTDNYIETHDILSWSFKSKLPATKN",glycan array binding signal (z-score),[1],-0.177
same,glycan array binding signal (z-score),[2],-0.196
same,glycan array binding signal (z-score),[3],-0.201
same,glycan array binding signal (z-score),[4],-0.214
same,glycan array binding signal (z-score),[5],-0.012
same,glycan array binding signal (z-score),[6],4.5
same,glycan array binding signal (z-score),[7],-0.165
same,glycan array binding signal (z-score),[8],-0.186
same,glycan array binding signal (z-score),[9],-0.157
same,glycan array binding signal (z-score),[10],-0.124
same,glycan array binding signal (z-score),[11],-0.162
same,glycan array binding signal (z-score),[12],-0.159
same,glycan array binding signal (z-score),[13],0.019
same,glycan array binding signal (z-score),[14],-0.157
same,glycan array binding signal (z-score),[15],0.306
same,glycan array binding signal (z-score),[16],-0.162
same,glycan array binding signal (z-score),[17],-0.186
same,glycan array binding signal (z-score),[18],3.51
same,glycan array binding signal (z-score),[19],2.98
same,glycan array binding signal (z-score),[20],3.35
same,glycan array binding signal (z-score),[21],2.76
same,glycan array binding signal (z-score),[22],4.13
same,glycan array binding signal (z-score),[23],6.99
same,glycan array binding signal (z-score),[24],8.12
same,glycan array binding signal (z-score),[25],3.25
same,glycan array binding signal (z-score),[26],12.4
same,glycan array binding signal (z-score),[27],9.73
same,glycan array binding signal (z-score),[28],-0.19
same,glycan array binding signal (z-score),[29],-0.139
same,glycan array binding signal (z-score),[30],-0.238
same,glycan array binding signal (z-score),[31],-0.166
same,glycan array binding signal (z-score),[32],-0.213
same,glycan array binding signal (z-score),[33],-0.234
same,glycan array binding signal (z-score),[34],-0.179
same,glycan array binding signal (z-score),[35],-0.142
same,glycan array binding signal (z-score),[36],-0.225
same,glycan array binding signal (z-score),[37],-0.247
same,glycan array binding signal (z-score),[38],-0.235
same,glycan array binding signal (z-score),[39],-0.159
same,glycan array binding signal (z-score),[40],-0.146
same,glycan array binding signal (z-score),[41],-0.216
same,glycan array binding signal (z-score),[42],-0.172
same,glycan array binding signal (z-score),[43],-0.202
same,glycan array binding signal (z-score),[44],-0.149
same,glycan array binding signal (z-score),[45],-0.202
